From PubChem
This is a sample that favours compounds with a hit; in the whole collection about 1.2% have one here.
Tb PYK inh = blocks Trypanosoma brucei pyruvate kinase; TbPYK enzyme, Kinase-Glo Plus ATP luminescence, 45 min; Potency, µM (series often up to 76.8 µM), actives largely listed as inhibitors; hit rate 0.12% among 410,000; AID 624173; also: nearly all actives have a fitted effect of over 50% in size
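Readout: single end-point luminescence (Kinase-Glo Plus, 10 min). Reaction conditions were TbPYK/substrate plus 130 uM ADP, 45 min at RT, pH 7.2 TEA buffer. No-enzyme wells served as controls, and data were normalized before concentration-response fitting.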
Giardia FBPA inh = blocks Giardia fructose-bisphosphate aldolase activity; purified Giardia FBPA; A8B2U2; Potency, µM (series often up to 59.6 µM), usual class: inhibitors; AID 2451; hit rate 0.71% among 290,000; also: nearly all actives have a fitted effect of over 55% in size
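Giardia FBPA (40 nM reagent) was preincubated 10 min at RT with compound (up to 57.5 uM final), then substrate plus GAPDH/TPI/NAD/arsenate coupling system with diaphorase/resazurin was added; resorufin fluorescence (525/598 nm) was read after 20 min.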
LmPK inh = blocks Leishmania mexicana pyruvate kinase activity; Potency, µM (highest dose often 57.5 µM), actives largely listed as inhibitors; hit rate 0.37% among 290,000; purified LmPK, Kinase-Glo ATP luminescence, 1 h; Q27686
Target sequence (Q27686 whole entry, looked up): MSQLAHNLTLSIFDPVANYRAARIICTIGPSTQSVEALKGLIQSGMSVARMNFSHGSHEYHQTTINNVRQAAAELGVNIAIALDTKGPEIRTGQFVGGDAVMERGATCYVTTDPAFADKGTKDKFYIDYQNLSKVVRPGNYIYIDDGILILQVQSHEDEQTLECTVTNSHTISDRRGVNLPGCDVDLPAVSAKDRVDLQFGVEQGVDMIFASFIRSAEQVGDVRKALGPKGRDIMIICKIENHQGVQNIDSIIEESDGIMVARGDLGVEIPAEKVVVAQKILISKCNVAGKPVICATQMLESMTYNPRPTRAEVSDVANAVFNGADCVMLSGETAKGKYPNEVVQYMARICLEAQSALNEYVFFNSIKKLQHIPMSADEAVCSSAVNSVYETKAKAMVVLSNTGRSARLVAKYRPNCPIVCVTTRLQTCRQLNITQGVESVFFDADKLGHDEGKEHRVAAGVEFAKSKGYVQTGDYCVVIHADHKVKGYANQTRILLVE
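Purified LmPK (0.1 nM) converted ADP (0.1 mM) to ATP with PEP (0.5 mM) in imidazole buffer pH 7.2 with KCl and MgCl2, 1 h at room temperature. ATP was read by Kinase-Glo luminescence; data normalized to uninhibited and no-enzyme controls.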
NS1 inh = influenza NS1 inhibition. Potency, µM (top dose mostly 46.1 µM). hit rate 0.4% among 270,000. AID 2326; calls by dose curve; also: actives are rising curves; nearly all actives have a fitted effect of over 50% in size
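Recovery from NS1-induced slow growth read by OD600 in budding yeast switched to galactose assay medium (pH 6.0, -URA) at 1:100 dilution. Compound 23 nl per well; the matching strain lacking NS1 serves as control.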
AMA1-RON2 inh = disrupts binding of P. falciparum AMA1 to RON2 | AlphaScreen AMA1-biotinylated RON2 peptide binding | Potency, µM (titrated, usually from 58.2 µM), hits mostly inhibitors | hit rate 0.2% among 360,000; also: nearly all actives have a fitted effect of over 45% in size
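AMA1 (3D7) with his tag at 25 nM final met compounds first, then biotinylated RON2 peptide at 25 nM; detection used donor plus acceptor beads, 10 µg/mL apiece, read by AlphaScreen after 30 min at room temperature.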
Numbers stand for hits; i = inactive; ? = inconclusive; nt = no result given; ! = not confirmed by another sample; [ ] = remark or other dose. Unless noted, calls follow the shape of the dose curve; as a rule, active = well fitted curve in the direction sought with a large enough effect; inconclusive = small, poorly fitted or top-dose-only effect, or another doubt; inactive = no such curve, though single readings can be large; an effect the other way counts as inactive or inconclusive.

SMILES	Tb PYK inh	Giardia FBPA inh	LmPK inh	NS1 inh	AMA1-RON2 inh
O=C(/C=C/c1ccc(N2CCCCC2)c([N+](=O)[O-])c1)c1ccc(S(=O)(=O)N2CCCC2)cc1	i	i	i	i	i
CN(C)C(=S)SC(=S)N(C)C	?	16µM	nt	nt	nt
CN1CCC(c2c[nH]c3ccc(O)cc23)CC1	i	2µM!	nt	i	i
O=C(Nc1ncc([N+](=O)[O-])s1)c1cccc([N+](=O)[O-])c1	i	?	13µM	i	i
CCOC(=S)SSC(=S)OCC	i	nt	nt	nt	nt
CN(C)c1ccc(C=C2C=C(c3ccccc3)OC2=O)cc1	i	nt	nt	nt	8.91µM
COc1ccccc1NC(=O)Nc1nc(CC(=O)Nc2ccc(N(C)C)cc2)cs1	i	nt	nt	nt	18µM
CN1C(=O)/C(=C\c2ccc(N(C)C)cc2)OC1=S	i	i	i	i	i
COc1c(O)c(O)c2cc(OC)c3c(OC)cc(=O)c4c5c(=O)c(OC)c(C(C)=O)c6c5c(c1CC=6C)c2c34	nt	i	nt	nt	nt
CN(C)c1ccc(CNCCC(Cc2ccccc2)c2ccco2)cc1 (stereo unspecified)	i	i	i	i	16µM
CC(=O)c1ccc(NC(=O)COC(=O)c2ccccc2N=Nc2ccc(N(C)C)cc2)cc1	i	i	i	i	11µM
Cc1c(C2=CCN(S(=O)(=O)c3ccc(CC(C)C)cc3)CC2)c2ccccc2n1CC(=O)N1CCCC1	i	nt	nt	nt	nt
C=CCN(CC=C)CCOc1cc(C)ccc1[N+](=O)[O-]	i	?	i	nt	i
O=C(NCC1CC1)c1ccc2c3n(nc2c1)-c1ccccc1CO3	?	i	14µM	i	i
C=C(C(=O)C(C)(C)O)C(O)c1ccc([N+](=O)[O-])cc1 (stereo unspecified)	nt	i	nt	nt	nt
CCOc1ccc(-c2ccc(SCC)nn2)cc1	?	i	11µM	i	i
Fc1ccc(-[n+]2nc(Nc3ccccc3)sc2-c2c3ccccc3cc3ccccc23)cc1	i	22µM	i	nt	?
Cn1c(C(=O)N2CCCC2)cc2c(=O)n(C)c3ccccc3c21	i	i	i	i	i
Cc1ccc(-n2c(-c3ccncc3)n[nH]c2=S)cc1	?	i	16µM	nt	i
CNCC(O)c1ccc(O)cc1 (stereo unspecified)	i	i	i	i	i
Cn1c(N)c(C(=O)COC(=O)c2cc(-c3ccco3)nc3ccccc23)c(=O)n(Cc2ccccc2)c1=O	nt	i	i	14.1µM	nt
CC(C)[C@@H](CO)NC(=O)c1ccc2c3n(nc2c1)-c1ccccc1CO3	i	i	14µM	i	i
Nc1ncnc2nc(-c3ccc(C[P+](c4ccccc4)(c4ccccc4)c4ccccc4)cc3)[nH]c12	nt	nt	nt	i	nt
O=C1C(NS(=O)(=O)c2cccs2)=C(N2CCOCC2)C(=O)c2ccccc21	i	?	i	i	i
CCOC(=O)C1=C(Cc2ccc(Cl)cc2)C(=O)c2ccccc2C1=O	?	2.51µM	?	i	?
SMILES	Tb PYK inh	Giardia FBPA inh	LmPK inh	NS1 inh	AMA1-RON2 inh
CSc1nc(O)c(N=Nc2ccc(F)cc2F)c(=O)[nH]1	i	i	16µM	i	i
COc1ccc(OC)c(NC(=O)c2ccccc2N(Cc2ccccc2)S(C)(=O)=O)c1	13µM	i	i	i	i
O=C(OCC(F)(F)F)[C@H](O)[C@@H](O)C(=O)OCC(F)(F)F	nt	i	nt	nt	nt
Oc1ccc(C(O)CNCCCCCCNCC(O)c2ccc(O)c(O)c2)cc1O (stereo unspecified)	i	nt	nt	nt	nt
Cc1nc2ccccc2n1Cc1n[nH]c(=S)n1-c1ccc(Cl)cc1	?	i	i	i	i
CCc1ccc2[nH]c(=O)c(C3C(C#N)=C(N)Oc4c3ccc3cccnc43)cc2c1 (stereo unspecified)	i	i	i	i	i
Nc1c(C(=O)N2CCOCC2)sc2nc3c(cc12)CCCC3	?	i	?	i	i
O=C1C(Cl)=C(Cl)C(=O)C(Cl)=C1Cl	nt	0.561µM	nt	nt	nt
COc1ccc(Cl)cc1NC(=O)Cn1ncc2c3ccccc3n(C)c2c1=O	i	nt	nt	nt	nt
Cc1ccc(/C=N/N2CCN(Cc3ccccc3)CC2)s1	i	i	i	?	i
COc1ccc(-c2ccc(C(C)=O)cc2)cc1C1C2C=CCCC2(C)C(=O)N1Cc1ccccc1 (stereo unspecified)	nt	i	nt	nt	nt
O=C(Nc1ccc(OC(=O)c2ccco2)cc1)c1ccco1	i	i	14µM	i	i
CN(C)c1ccc(C=c2c3ccccc3n3c2cc(-c2ccc(Cl)cc2)[n+]3C)cc1	i	nt	nt	nt	17.8µM
Oc1cc2c(cc1CN1CCN(c3ccc(F)cc3)CC1)OCO2	i	i	i	i	31.6µM
Cc1ccc(-c2cc(-c3ccco3)c3c(N)c(C(=O)NN)oc3n2)cc1	i	i	i	?	i
COc1ccc2nc(NC(=O)c3ccoc3C)sc2c1	?	i	5µM	i	i
COc1ccc(N2CCN(CC(O)COc3ccc(C)cc3C)CC2)cc1 (stereo unspecified)	i	i	i	i	25µM
O=C1c2ccccc2C(=O)N1c1ccccc1	i	nt	nt	nt	i
OC[C@H]1O[C@H](OC/C=C/c2ccccc2)[C@H](O)[C@@H](O)[C@@H]1O	i	nt	nt	nt	nt
Cc1ccc(C=C2C=C(c3ccccc3)OC2=O)cc1	i	nt	nt	nt	i
Cc1cc(NC(=O)c2ccc3c(c2)OCO3)ccc1NC(=O)c1ccco1	i	i	14µM	i	?
CN(C)c1ccc(C=C2C=CC=C2)cc1	i	nt	nt	nt	22µM
CCOc1ccc(NC(=O)c2cc(S(=O)(=O)N3CCN(c4ccccc4F)CC3)ccc2F)cc1	i	nt	nt	nt	nt
COC(=O)c1ccc2c(c1)C(C)(C)C(/C=C/c1ccccc1O)=[N+]2C	?	?	14µM	i	?
Cc1cc(-c2n[nH]c(=S)n2/N=C/c2ccc(Br)s2)n[nH]1	1.1µM	i	i	i	i
SMILES	Tb PYK inh	Giardia FBPA inh	LmPK inh	NS1 inh	AMA1-RON2 inh
CC1CC(C)CN(C(=O)c2ccc3c(c2NCCO)C(=O)c2ccccc2C3=O)C1 (stereo unspecified)	i	i	?	i	22µM
CCn1c(C)nc2cc(C(=O)N/N=C/c3ccc(O)c(O)c3O)ccc21	?	13µM	i	i	14µM
COc1ccc(OC)c(Nc2c3ccccc3nc3ccccc23)c1	i	i	i	i	20µM
CN(C)CCCN1c2ccc(O)cc2Sc2ccc(Cl)cc21	i	nt	nt	i	20µM
CO[C@H]1COC(=O)[C@@H](C)COC(=O)[C@@H](OCc2ccccc2)/C=C\[C@@H]1C	nt	i[12.9 µM]	nt	nt	nt
Cc1ccc(-n2c(=O)c3sc4ccccc4c3n(CC(=O)NC3CCCC3)c2=O)cc1C	i	nt	nt	nt	nt
O=C(Cn1c(=O)n(Cc2ccc3c(c2)OCO3)c(=O)c2ccccc21)Nc1cccc(Cl)c1	i	nt	nt	nt	nt
Cc1ccc(C)c(-n2c(-c3csc(C)c3)n[nH]c2=S)c1	?	i	7.9µM	i	i
COC(=O)CCC(=O)OC1(C)C(=O)C=C2C=C(c3ccc(C#N)cc3)OC=C2C1=O (stereo unspecified)	nt	i	nt	nt	nt
